Test results from PubChem BioAssay (NCI).
About 83,000 compounds went through this panel and 20% of them were active in at least one assay; those are over-represented in the sample as a whole.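 Note: values are percent growth. 100 is the growth of untreated cells, values between 100 and 0 indicate rising inhibition; between -100 and 0 indicates cell death.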 Calls of active or inactive are those of the source. The calls were made as follows: active = growth percent below 10; inactive = the rest.

Key:
Assay in all cases: NCI-60 one-dose screen, 48 h (100 = growth as untreated, 0 = no growth, -100 = all killed)
Conditions in all cases: 10 µM unless noted
[1] = system: HCT-15 colon
[2] = system: HT29 colon
[3] = system: SNB-75 CNS
[4] = system: SNB-19 CNS
[5] = system: U251 CNS
[6] = system: PC-3 prostate
[7] = system: SK-MEL-5 melanoma
[8] = system: UACC-62 melanoma
[9] = system: LOX IMVI melanoma
[10] = system: SK-MEL-28 melanoma
[11] = system: SK-MEL-2 melanoma
[12] = system: EKVX NSCLC
[13] = system: SN12C renal
[14] = system: TK-10 renal
[15] = system: ACHN renal
[16] = system: CAKI-1 renal
[17] = system: A498 renal
[18] = system: CCRF-CEM leukemia
[19] = system: MOLT-4 leukemia

Measured: growth

O=c1c2c(=NCCCN3CCCC3)cc3c(=O)n(CCCN4CCCC4)c(=O)c4c(NCCCN5CCCC5)cc(c(O)n1CCCN1CCCC1)c2c4-3
active: [2] -7.75% | [3] -83.1% | [4] 7.13% | [5] 1.98% | [7] -66% | [8] -52.2% | [9] -7.8% | [10] -42.3% | [11] 1.12% | [12] -17.2% | [15] -31.2% | [17] -67.3%
inactive: [1] 12.9% | [6] 11.7% | [13] 10.3% | [14] 13.1% | [16] 14.4% | [18] 10.1% | [19] 16.5%

COc1cc(C2CC(c3ccc(C)cc3)=NN2C=O)ccc1OCCN(C)C (stereo unspecified)
inactive: [1] 76% | [2] 84.2% | [3] 62.2% | [4] 92.5% | [5] 92.2% | [6] 79% | [7] 90.2% | [8] 100% | [9] 89.8% | [10] 107% | [11] 98.4% | [12] 90.1% | [13] 95.2% | [15] 100% | [17] 92.4% | [18] 88.7% | [19] 77.8%

COc1ccc(C2CC(c3ccc(Nc4ccnc5cc(Cl)ccc45)cc3)=NN2C(C)=O)cc1 (stereo unspecified)
active: [7] 5.89%
inactive: [1] 44.2% | [2] 27.4% | [3] 75.8% | [4] 82.4% | [5] 62.8% | [6] 53.3% | [8] 54.8% | [9] 60.5% | [10] 70.2% | [11] 107% | [12] 55.7% | [13] 76.1% | [15] 54.8% | [16] 73.2% | [17] 56.1% | [18] 47.2% | [19] 40.8%

CCOc1cc(/C=C/C(=O)C(C(=O)/C=C/c2ccc(OC(=O)CNc3nnc(C)s3)c(OCC)c2)C(=O)CNc2nnc(C)s2)ccc1OC(=O)CNc1nnc(C)s1
inactive: [4] 32.4% | [11] 11% | [14] 32.4%
active: [1] -60.1% | [2] -100% | [3] -15.8% | [5] -61.4% | [6] -27.9% | [7] -83.4% | [8] -88.7% | [9] -100% | [10] -68.5% | [12] -13.9% | [13] -3.17% | [15] -85.2% | [16] -6.01% | [17] -41.7% | [19] -34.3%

Cc1ccc(N/N=C(/C(=O)c2ccc(Cl)cc2)c2nc(C)cc(=O)[nH]2)cc1
inactive: [1] 111% | [2] 111% | [3] 116% | [4] 104% | [5] 103% | [6] 95% | [7] 82.5% | [8] 90.8% | [9] 92.6% | [10] 118% | [11] 95.3% | [12] 91.5% | [13] 100% | [14] 136% | [15] 99.1% | [16] 113% | [17] 108% | [19] 98.6%
active: [18] -15.1%

COc1cccc(-c2nc(-c3ccc(N)cc3)co2)c1
inactive: [1] 89.8% | [2] 87.2% | [3] 116% | [4] 113% | [5] 92.2% | [6] 98.2% | [7] 85.9% | [8] 90.3% | [9] 97% | [10] 111% | [11] 99.8% | [12] 102% | [13] 95.2% | [14] 109% | [15] 106% | [16] 94.7% | [17] 100% | [19] 81.8%

COc1ccc2c(c1)sc1nc(-c3ccc(N(C)C)cc3)cn12
inactive: [1] 116% | [2] 113% | [3] 162% | [4] 95.3% | [5] 98.3% | [6] 60.6% | [7] 108% | [8] 104% | [9] 113% | [10] 144% | [11] 88.6% | [12] 101% | [13] 123% | [14] 132% | [15] 135% | [16] 86.2% | [17] 111% | [18] 71.2% | [19] 76.7%

CC[C@H]1CN2CCc3cc(OC)c(OC)cc3C2C[C@@H]1CC1NCCc2cc(OC)c(OC)cc21 (stereo partly specified)
active: [1] -18% | [2] -14.5% | [3] -52.2% | [4] -6.47% | [5] -10.2% | [6] -12% | [7] -88.7% | [8] -82% | [9] -27.8% | [10] -14.4% | [11] -70.5% | [12] -27.4% | [13] -13.1% | [15] -16.5% | [16] -34.3% | [17] -49.9% | [18] -18% | [19] -13.1%
